Assay outcomes deposited in PubChem by The Scripps Research Institute Molecular Screening Center.
Fam108B inh – mouse Fam108B serine hydrolase inhibitors, primary screen, counter-screen for RBBP9 inhibitor project, biochemical, fluorescence polarization | recombinant Fam108B, FP-Rh probe fluorescence polarization | inhibition, % at 9.51 µM | 0.33% of 300,000 active;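 active = inhibition above the screen mean inhibition plus 3 SD, computed separately per campaign, cut at about 18% in these data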;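 also: inhibitors lower polarization as less probe binds the enzyme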
LYPLA1 counter – LYPLA1 inhibitors, primary screen, counter-screen for PME1 inhibitor project, biochemical, fluorescence polarization, FP-Rh probe ABPP | Acyl-protein thioesterase 1 (Homo sapiens), O75608 | recombinant LYPLA1 | inhibition, % at 5.9 µM | 0.16% of 320,000 active;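 active = inhibition above the mean of all tested compounds plus 3 SD, set per campaign, cut at about 14% in these data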;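 also: inhibitors block serine hydrolase probe labeling of LYPLA1 so polarization falls; 0% = enzyme with DMSO and 100% = wells lacking LYPLA1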
PAD4 inh – human PAD4 inhibitors, primary screen, biochemical, fluorescence polarization, 1536-well format; 0.41% of 330,000 active; recombinant PAD4, RCA probe fluorescence polarization; inhibition, % at 6.36 µM;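 active = percent inhibition above a cutoff equal to the mean of all tested compounds plus 3 SD, cut at about 15% in these data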;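 also: 0% = PAD4 with RCA probe and DMSO and 100% = probe without PAD4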
Target sequence (Q9UM07 whole entry, looked up): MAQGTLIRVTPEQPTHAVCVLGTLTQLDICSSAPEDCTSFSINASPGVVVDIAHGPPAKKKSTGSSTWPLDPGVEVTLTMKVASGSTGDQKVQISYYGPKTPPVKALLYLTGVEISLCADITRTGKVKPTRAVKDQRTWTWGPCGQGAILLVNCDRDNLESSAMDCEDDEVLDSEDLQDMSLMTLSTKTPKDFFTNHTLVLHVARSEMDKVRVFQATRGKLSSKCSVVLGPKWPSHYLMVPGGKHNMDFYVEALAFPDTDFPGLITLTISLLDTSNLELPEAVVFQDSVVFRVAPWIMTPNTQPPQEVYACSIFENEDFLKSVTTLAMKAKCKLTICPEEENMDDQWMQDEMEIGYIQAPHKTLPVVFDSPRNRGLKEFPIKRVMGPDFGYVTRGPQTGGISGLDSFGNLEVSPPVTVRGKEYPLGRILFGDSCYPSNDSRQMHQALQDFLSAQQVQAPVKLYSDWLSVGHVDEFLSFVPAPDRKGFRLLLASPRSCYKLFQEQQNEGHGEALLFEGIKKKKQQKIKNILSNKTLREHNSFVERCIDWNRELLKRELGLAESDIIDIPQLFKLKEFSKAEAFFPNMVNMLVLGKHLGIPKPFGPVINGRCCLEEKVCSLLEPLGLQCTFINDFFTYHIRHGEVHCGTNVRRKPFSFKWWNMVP
LYPLA2 counter – LYPLA2 inhibitors, primary screen, counter-screen for PME1 inhibitor project, biochemical, fluorescence polarization, FP-Rh probe ABPP. inhibition, % at 5.9 µM. recombinant LYPLA2. 0.38% of 320,000 active. Acyl-protein thioesterase 2 (Homo sapiens), O95372;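 active = inhibition above the screen-wide mean plus 3 SD, limit set per campaign, cut at about 26% in these data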;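 also: 0% = LYPLA2 with DMSO and 100% = wells lacking LYPLA2 enzyme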
GSTO1 counter – inhibitors of recombinant GSTO1, primary screen, counter-screen for RBBP9 inhibitor project, biochemical, fluorescence polarization | Glutathione S-transferase omega-1 (Homo sapiens), P78417 | activity-based probe fluorescence polarization | inhibition, % at 5.96 µM | 1.1% of 300,000 active;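 active = inhibition above the campaign mean inhibition plus 3 SD, cut at about 35% in these data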;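 also: 0% = GSTO1-1 with DMSO and 100% = wells lacking GSTO1-1 enzyme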
PME-1 primary – PME-1 inhibitors via competitive probe labeling, primary screen, biochemical, fluorescence polarization, FP-Rh probe, HTS; Protein phosphatase methylesterase 1 (Homo sapiens), Q9Y570; recombinant PME-1; inhibition, % at 5.9 µM; 0.53% of 320,000 active; AID 2130, 2009;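 active = inhibition above the campaign mean of all compounds plus 3 SD, cut at about 26% in these data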;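 also: competitive labeling of PME-1 active site by serine hydrolase directed probe; 0% = PME-1 with DMSO and 100% = wells lacking PME-1 enzyme; inhibitors block probe labeling so polarization falls and inhibition rises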
GSTO1 inh conf – GSTO1 inhibitor hit confirmation, counter-screen for RBBP9 inhibitor project, biochemical, fluorescence polarization, triplicate; 54% of 2,400 active; AID 2176, 2009; inhibition, % at 5.96 µM; shares compounds with GSTO1 counter; recombinant GSTO1, probe fluorescence polarization;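 active = inhibition above the primary screen's cutoff, its mean inhibition plus 3 SD, cut at about 35% in these data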;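 also: loss of polarization as inhibitors block binding of rhodamine sulfonate ester activity probe; 0% = GSTO1 with DMSO and 100% = wells lacking GSTO1 enzyme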
GSTO1 ABPP inh – inhibitors of purified human GSTO1, late-stage follow-up, biochemical, gel ABPP, SE-Rh probe, percent inhibition. shares compounds with GSTO1 counter. recombinant GSTO1, gel ABPP SE-Rh probe fluorescence. inhibition, % at 1 µM. 30% of 130 active;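 active = inhibition of the enzyme GSTO1 above about 75%, limit read from the data; inactive = inhibition below that limit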
The depositor's hits bear a star; . = not tested or not shown. Most compounds without a hit are left out; they make up all but 1.8% or so of the library.

SMILES | Fam108B inh | LYPLA1 counter | PAD4 inh | LYPLA2 counter | GSTO1 counter | PME-1 primary | GSTO1 inh conf | others
CC(=O)Nc1ccc(C(=O)OCC(=O)Nc2ccccc2Sc2ccccc2)cc1 | -15 | -8 | -2 | -21 | -26 | 2 | .
CCNc1nc(NCC)n2c(SCC(=O)c3ccc(C(C)C)cc3)nnc2n1 | 0 | -6 | -2 | 0 | 95* | -4 | 87*
CC(=O)Oc1cccc2c1C(=O)c1c(OC(C)=O)cc(C(=O)O)cc1C2=O | 3 | 1 | 11 | 1 | 56* | 9 | 33
CCOC(=O)C(C(=O)OCC)c1c([N+](=O)[O-])c(=O)n2c3c(cccc13)CCC2 | -2 | 2 | -2 | 0 | 3 | 2 | .
Cc1nn(CC(=O)N2CCN(Cc3ccccc3)CC2)c(=O)c2ccccc12 | 0 | -5 | 1 | 5 | 3 | -3 | .
CC1CCCCC12NC(=O)N(CC(=O)c1ccc3c(c1)OCO3)C2=O (centres undefined) | 0 | -1 | 0 | 0 | 6 | -2 | .
CCn1cnc2sc(C(=O)Nc3ccccc3OC)c(C)c2c1=O | -2 | 1 | -3 | 0 | 5 | 0 | .
Cc1ccc(C)c(Sc2ccc(NC(=O)CCl)cc2)c1 | -6 | -5 | -5 | -1 | 75* | 25 | 82*
CCN(CC)c1ccc(NC2=C(Cl)C(=O)c3ccccc3C2=O)cc1 | 14 | -3 | -2 | 1 | 83* | 7 | 84*
CCN(CC)CCCNC(=O)c1csc(Nc2cccc3ccccc23)n1 | 1 | 2 | 0 | 3 | 2 | -2 | .
COc1cc(CN(C)c2ncnc3sccc23)ccc1OC(F)F | 2 | -1 | 0 | 4 | 3 | 1 | .
Cc1nn(-c2ccccc2)c2c1C1(C(=O)N(C(C)C)c3ccccc31)C(C#N)=C(N)O2 (centres undefined) | 0 | 0 | -2 | 7 | 40* | 4 | 11
O=C(CCl)c1cc2c3c(c1)CC(=O)N3CCC2 | -2 | -1 | 4 | 0 | 52* | 5 | 67*
O=C(/C=C/c1ccc(O)cc1)c1c(O)cc(O)cc1O | 2 | 1 | -6 | 11 | 13 | 0 | .
Cc1oc2c(c1C(=O)O)C(=O)c1ccccc1C2=O | 3 | 0 | 9 | 1 | 61* | 4 | 62*
Cc1ccc(S(=O)(=O)N2CCCCC2)cc1NS(=O)(=O)c1cccc(C(=O)O)c1 | 1 | -1 | 2 | 2 | 39* | -5 | 32
CCc1ccc(NS(=O)(=O)c2ccc3c(c2)oc(=O)n3C)cc1 | 1 | -2 | -4 | -10 | 53* | 5 | 44*
N#CC1(NC(=O)COC(=O)c2ccccc2[N+](=O)[O-])CCCCC1 | 2 | -2 | -1 | 5 | 4 | 1 | .
CC(=O)N(/N=C1\Sc2ccccc2C1=O)c1ccccc1C | 5 | 6 | -18 | 4 | 41* | -6 | 71*
CN(C)c1ccc(CC2C(=O)Nc3ccccc32)cc1 (centres undefined) | 5 | 0 | -8 | 5 | 48* | 6 | 5
Cc1ccc(CN2CC(C(=O)N(C)CC(=O)Nc3cccc(F)c3)CC2=O)cc1 (centres undefined) | -5 | -2 | -4 | 4 | 0 | -2 | .
